Data: PubChem BioAssay AID488969 (Vanderbilt High Throughput Screening Facility, 2010)
Over roughly 110,000 compounds, “z-score” has its median near -0.1; the highest 2% begin near 2. The sample holds the highest values, similar compounds and a random draw of the others, so the mix is not that of the screen. Calls of active or inactive are those of the source.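 How the source made its calls: active means z-score in the third read window above 3 or below -3; inactive means the rest.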

biological target: Metabotropic glutamate receptor 8 (Rattus norvegicus) (UniProt P70579); test: mGluR8 Gi/Go-coupled signaling modulation – cell-based, rat, thallium flux, HTS, primary screen (AID 488969); conditions: HEK293 rat mGluR8, GIRK (G protein-gated inwardly rectifying potassium channel) thallium flux, FluoZin2; at 10 µM; stronger effect = higher value; submaximal glutamate (EC20) added with thallium
Sequence (P70579 whole entry, looked up): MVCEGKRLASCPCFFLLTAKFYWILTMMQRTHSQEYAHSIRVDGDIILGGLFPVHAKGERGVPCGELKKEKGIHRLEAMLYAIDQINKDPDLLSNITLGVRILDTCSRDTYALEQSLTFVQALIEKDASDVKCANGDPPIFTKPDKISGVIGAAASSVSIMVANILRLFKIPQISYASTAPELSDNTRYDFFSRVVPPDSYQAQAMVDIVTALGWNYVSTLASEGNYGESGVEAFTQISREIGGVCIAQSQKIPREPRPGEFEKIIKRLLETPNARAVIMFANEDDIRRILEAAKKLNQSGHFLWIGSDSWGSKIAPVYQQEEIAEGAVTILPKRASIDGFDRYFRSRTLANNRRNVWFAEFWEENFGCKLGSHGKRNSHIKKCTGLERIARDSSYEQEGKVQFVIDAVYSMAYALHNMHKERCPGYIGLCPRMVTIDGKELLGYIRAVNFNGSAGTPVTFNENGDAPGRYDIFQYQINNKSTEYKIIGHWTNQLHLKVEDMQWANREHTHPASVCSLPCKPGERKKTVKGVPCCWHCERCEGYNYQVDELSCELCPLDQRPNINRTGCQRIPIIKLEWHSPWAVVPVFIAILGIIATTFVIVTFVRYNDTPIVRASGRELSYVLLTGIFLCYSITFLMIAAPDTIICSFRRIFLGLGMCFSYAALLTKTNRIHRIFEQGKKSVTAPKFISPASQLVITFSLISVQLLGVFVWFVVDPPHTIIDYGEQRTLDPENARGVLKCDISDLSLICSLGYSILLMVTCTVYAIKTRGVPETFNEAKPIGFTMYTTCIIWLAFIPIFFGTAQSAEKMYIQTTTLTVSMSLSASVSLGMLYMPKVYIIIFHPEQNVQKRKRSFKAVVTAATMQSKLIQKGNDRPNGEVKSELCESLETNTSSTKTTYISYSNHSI

| SMILES | z-score |
| --- | --- |
| Cn1nnc2cc(C(=O)NCc3ccco3)ccc21 | 0.326 |
| CCOc1ccc(-c2nc(-c3ccccc3)no2)cc1OCC | 1.62 |
| CCCCNC(=O)C(=O)N/N=C/c1cccc(Br)c1 | 0.475 |
| Cc1ccc(NC(=O)c2ccc(CSc3nnnn3C)cc2)cc1 | -0.174 |
| O=C1CN(Cc2ccccc2)C(=NCc2ccco2)S1 | -0.501 |
| COc1ccc(OC)c(NC(=O)C(=O)NNC(=O)c2cccs2)c1 | 1.69 |
| CCOC(=O)c1sc(C)c2c(=O)n(CC)nnc12 | 0.154 |
| Cc1sc2ncnc(SCC(=O)c3ccc(Cl)s3)c2c1C | 1.06 |
| Cc1ccc(C)c(NC(=O)CCC(=O)NNC(=O)c2cccc([N+](=O)[O-])c2)c1 | 0.265 |
| CCn1c(CSc2nc3ccccc3s2)n[nH]c1=S | 0.155 |
| N#CC1(Cc2ccc([N+](=O)[O-])cc2)c2ccccc2C=CN1C(=O)c1ccccc1 (centres undefined) | 2.08 |
| O=C(NCc1ccc(F)cc1)c1cnc2n(c1=O)CCS2 | 2.18 |
| Nc1ccc(SC(F)(F)F)cc1C(=O)c1ccccc1 | -0.00154 |
| C/C(=N\NC(=S)Nc1cccc(C)c1)c1ccccc1 | 5.36 (active) |
| CCOC(=O)c1[nH]c(C)c(C(=O)NC2CCCC2)c1C | -0.06 |
| Cc1ccc(N/C(SCc2ccccc2C)=C(/C#N)C(=O)NCc2ccco2)cc1C | -0.331 |
| CCOC(=O)C(NC(=O)NCc1ccc(OC)cc1)(OCC)C(F)(F)F (centres undefined) | -0.306 |
| CCn1nc(NC(=O)c2ccccn2)c2cc3cc(C)ccc3nc21 | -0.417 |
| COc1ccc(S(=O)(=O)N(Cc2nc3ccccc3c(=O)[nH]2)C2CCCC2)cc1 | 2.49 |
| CC(NC(=O)COc1ccccc1)C1COc2ccccc2O1 (centres undefined) | -0.67 |
| O=C(NCCc1c[nH]c2ccccc12)c1cc2sccc2n1Cc1ccccc1 | -0.216 |
| CCCOc1cccc(C(=O)NC(=S)Nc2cccc(C(F)(F)F)c2)c1 | 3.57 (active) |
| NS(=O)(=O)c1ccc(NC(=S)N2CCN(S(=O)(=O)c3ccc(F)cc3)CC2)cc1 | 0.195 |

| SMILES | z-score |
| --- | --- |
| COC(=O)c1cc(NC(=O)c2ccoc2C)cc(C(=O)OC)c1 | 4.89 (active) |
| COCc1ccc(O)c2ncccc12 | -0.0472 |
| CCOC(=O)C1C(=O)Nc2nc3ccccc3n2C1C(C)C (centres undefined) | -0.438 |
| Cc1ccccc1Cn1ccc(NC(=O)c2nc3ncccn3n2)n1 | -1.29 |
| CCn1cnc2cc(NCc3nc4ccccc4n3Cc3ccccc3)ccc21 | -0.34 |
| Cc1ccc(S(=O)(=O)Nc2ccc3nc(C)sc3c2)cc1 | -0.613 |
| Cc1cc(C)[n+](-c2ccc(F)cc2)c2[nH]c(=O)[nH]c(=O)c12 | 0.407 |
| O=C(CCCOc1ccc(Cl)cc1Cl)Nc1ccncc1 | 2.21 |
| CC(C(=O)Nc1ccc(Cl)cc1)c1ncc(C(F)(F)F)cc1Cl (centres undefined) | -0.108 |
| O=C(C1CCCCC1)N1CCC(c2nc3ccccc3[nH]2)CC1 | -0.166 |
| COCCN=c1scc(-c2ccccc2)n1/N=C/c1c[nH]c2ccccc12 | 2.05 |
| Cc1ccccc1C(=O)Nc1ccccc1C(=O)NCc1ccccc1 | -0.529 |
| Cc1ccc2c(c1)C(=O)CCN2 | 0.498 |
| c1csc(Cn2c(-c3cccs3)nc3ccccc32)c1 | -1.65 |
| CC(Cc1ccccc1)NC(=O)c1ccc([N+](=O)[O-])cc1 (centres undefined) | -0.0984 |
| COc1cccc(/C=N/n2c(=S)n(C)c3ccccc32)c1OC | 2.32 |
| N=C1CCCN1CC(=O)c1ccc(Cl)cc1 | 0.073 |
| O=C(/C=C/c1ccc(Cl)cc1)NC(=S)NN1CCCCC1c1cccnc1 (centres undefined) | 2.97 |
| Cc1ccccc1C(=O)NNC(=S)NC(=O)c1ccccc1 | 3.78 (active) |
| CCc1ccc(Nc2nnc(SCC(=O)Nc3cccc(S(=O)(=O)NC4=NCCCCC4)c3)s2)cc1 | -0.205 |
| CC(NC(=O)c1ccccc1)C(=O)NC1=NCCS1 (centres undefined) | 0.0634 |
| CCN1CCCC1CNC(=O)CSCc1nc(-c2ccccc2C)oc1C (centres undefined) | 4.01 (active) |
| COC(=O)Sc1nc(N2CCOCC2)c2c(c1C#N)CC(C)(C)OC2 | -2.52 |

| SMILES | z-score |
| --- | --- |
| O=C(COc1ccccc1Cl)Nc1cc(Cl)ccc1Oc1ccccc1 | -0.0408 |
| Cc1nc(N2CCN(C)CC2)c2sc(=S)n(C)c2n1 | 0.624 |
| C=CCN1C(=O)C(CC(=O)Nc2ccccc2)SC1=Nc1c(C)n(C)n(-c2ccccc2)c1=O (centres undefined) | 1.07 |
| CSCCNC(=O)c1ccc(C(C)(C)C)cc1 | -0.121 |
| O=C(CN=C1NC(=O)C(c2ccccc2)(c2ccccc2)N1)NCc1ccc(F)cc1 | -0.114 |
| CC1=NN(c2ccccc2)C(=O)C1C(=O)c1ccc(Cl)cc1 (centres undefined) | 2.14 |
| CC1(C)CC(=O)c2cnc(NC(=O)CCc3ccccc3)nc2C1 | -0.267 |
| Nc1nonc1C(=O)NCCNCc1cc(Br)ccc1OCc1ccccc1F | 4.61 (active) |
| CCN(CC(=O)Nc1cccc(OC)c1)c1ncnc2sc(C)c(C)c12 | -0.125 |
| O=C(O)C1CCCN1C(=O)c1cccs1 (centres undefined) | 0.319 |
| COc1cc(CNc2nc3ccccc3n2C)cc(OC)c1OC | -0.245 |
| Cn1c(=O)c2c(nc3sccn32)n(C)c1=O | 3.7 (active) |
| Nn1c(Cc2cccc3ccccc23)nnc1SCCOc1ccc(Br)cc1 | -0.185 |
| CCCN1CCC(NC(=S)Nc2ccc(C(=O)OCC)cc2)CC1 | -0.26 |
| CCOc1cc(C2C(C#N)=C(N)Oc3n[nH]c(C)c32)ccc1OCCN1CCOCC1 (centres undefined) | -0.102 |
| N=c1n(CCO)c2ccccc2n1CCOc1ccccc1 | -0.208 |
| O=C(NC(=S)Nc1ccc(N2CCCCC2)cc1)c1ccco1 | -1.53 |
| O=C(CC(O)(C(F)(F)F)C(F)(F)F)Nc1ccc(Cl)c(Cl)c1 | 6.91 (active) |
| Cc1ccccc1NC(=O)C1C2CCCC1C2c1ccccc1 (centres undefined) | 0.216 |
| COC(=O)c1cc2ccccc2c(-c2c(O)ccc3ccccc23)c1O | 0.0387 |
| Cc1ccc(S(=O)(=O)NCC(C)NS(C)(=O)=O)cc1 (centres undefined) | -0.186 |
| COc1ccccc1CNC(=O)CSc1ccc(Br)cc1 | 0.558 |
| COc1ccccc1N(CC(=O)NCc1cccnc1)S(C)(=O)=O | 0.0794 |

| SMILES | z-score |
| --- | --- |
| O=C(CCc1c[nH]c2ccccc12)NCc1ccc2c(c1)OCO2 | -0.143 |
| CCN(CC)C(=S)SCC(=O)Nc1nc(=O)c2ccccc2s1 | 5.2 (active) |
| Cc1csc(SCC(=O)Nc2nc3ccccc3s2)n1 | 3.3 (active) |
| COCCn1c(C)cc(C(=O)COC(=O)c2cncc(Br)c2)c1C | 0.145 |
| CN(Cc1cccs1)C(=O)CCc1ccc(S(=O)(=O)N2CCOCC2)cc1 | 0.00198 |
| COc1ccc(C(C[N+](=O)[O-])c2c(-c3ccccc3)cc3ccccn23)cc1 (centres undefined) | 0.715 |
| CCCCOC(=O)Nc1ccc(C(=O)OCCC)cc1 | 3.09 (active) |
| COc1ccc(OCCN2CCN(C3CC(=O)N(CCC(C)C)C3=O)CC2)cc1 (centres undefined) | -0.363 |
| CCOC(=O)c1c(NC(=S)Nc2ccccc2)sc2c1CCN(CCc1ccccc1)C2 | 0.012 |
| COc1cccc(-c2nc(Oc3cc(C)cc(C)c3)c3ccccc3n2)c1O | 0.123 |
| COc1ccc(N2CCN(Cc3nc4ccsc4c(=O)[nH]3)CC2)cc1 | -0.255 |
| Cn1c(-c2sc3cc(C(F)(F)F)cnc3c2-c2ccccc2)n[nH]c1=S | 1.26 |
| CC(C)(C)C(C(Oc1ccc(Cl)cc1)n1cncn1)n1nnnc1C(c1cccc(Cl)c1)N1CCCCC1 (centres undefined) | 0.12 |
| CC(CCc1ccccc1)NC(=O)COC(=O)C1=COCCO1 (centres undefined) | 0.664 |
| CCCC(=O)NC(=S)Nc1ccc(N2CCOCC2)c(Cl)c1 | 0.242 |
| O=C1N=C(c2ccccc2)S/C1=C\c1cccs1 | 2.92 |
| Cc1cccnc1NC(=S)NC(=O)/C=C/c1ccco1 | 0.37 |
| CCCCN(CCCC)C(=S)N/N=C/c1c(C)[nH]n(-c2ccccc2)c1=O | 10.4 (active) |
| O=C(NC(=S)Nc1ccc(Br)cn1)c1cncc(Br)c1 | 0.371 |
| Cc1cnc(C(=O)OCC(=O)Nc2ccc(C)c(S(=O)(=O)N3CCCCC3)c2)cn1 | -1 |
| Cc1ccc(CN2CCNC(=O)C2CC(=O)O)cc1 (centres undefined) | -0.134 |
| CCNC(=S)Nc1ccc(Oc2ccccc2)cc1 | 0.818 |
| CC(C)CCn1c(Oc2ccccc2Cl)nc2c1c(=O)n(C)c(=O)n2C | -0.1 |

| SMILES | z-score |
| --- | --- |
| O=C(CSc1ncnc2c1cnn2CCc1ccccc1)Nc1cccc(C(F)(F)F)c1 | -0.203 |
| O=c1c2[nH]c3ccccc3c2ncn1C1CCCCC1 | 0.256 |
| Cc1ccc(C(=O)NC(=S)Nc2ccccc2N2CCCC2)cc1[N+](=O)[O-] | 0.134 |
| Cc1ccc(OCC(O)Cn2c3ccccc3c3ccccc32)cc1 (centres undefined) | -0.222 |
| CCc1ccc(OCC(=O)NC(=S)Nc2ccc(F)cc2)c(Br)c1 | 0.182 |
| C/C(Cl)=C\Cn1c(NCCCn2ccnc2)nc2c1c(=O)n(C)c(=O)n2C | -0.632 |
| CCn1cc(C2=NOC(C(=O)Nc3ccccc3C(=O)OC)C2)c(C)n1 (centres undefined) | -0.574 |
| COc1ccc(-c2nnc(Nc3nc4c(OC)cccc4s3)o2)cc1 | 17.1 (active) |
| Fc1ccc(NC(=S)Nc2ccc(F)c(Cl)c2)cc1Cl | -0.0109 |
| COc1ccc(C(=O)NC(=S)Nc2nc(C)c(C(=O)N(C)C)s2)cc1 | -0.0547 |
| Cc1ccccc1C(=O)NC(=S)Nc1ccccc1C(F)(F)F | 1.41 |
| O=C(Cc1ccccc1)N/N=C/c1ccc(OC(=O)/C=C\c2ccco2)cc1 | -0.0554 |
| CCOC(=O)C1=C(C)NC(=O)NC1c1cccnc1 (centres undefined) | 0.62 |
| O=C(OCc1ccccc1)C1=[N+]([O-])OC(C(=O)OCc2ccccc2)C1c1c[nH]c2ccccc12 (centres undefined) | -0.556 |
| Cn1c(-c2cc3c(C(F)(F)F)nn(C)c3s2)n[nH]c1=S | -0.114 |
| CCCNC(=O)COC(=O)c1cc(SC)ccc1Cl | 0.561 |
| CCCNC(=O)Cn1cnc2sc(C(=O)N3CCCC(C(=O)OCC)C3)c(C)c2c1=O (centres undefined) | -1.05 |
| O=C(Nc1ccccc1)c1ccccc1NS(=O)(=O)c1ccc(Cl)s1 | -3.39 (active) |
| CC(=O)Nc1c(C(=O)N2CCOCC2)cnn1-c1ccc(C)c(C)c1 | -0.0497 |
| CCOC(=O)c1c(NC(=S)NC)sc2c1CC(C)(C)SC2 | 12.5 (active) |
| Cc1nc(SCC(=O)N2CC(=O)Nc3ccccc32)c2c(C)c(C)sc2n1 | -0.286 |
| CNC(=O)CN1C(=O)c2cccc3cccc1c23 | 0.394 |
